# Results as given in the antibiotic and cytotoxicity screens of Wong et al. (2023).
# About 3,300 (8.5%) of roughly 39,000 compounds were called active. The list comes from a sample in which actives are over-represented; it also holds similar structures and randomly drawn compounds.
# Test system: HepG2
# Test: cytotoxicity call (relative viability < 0.9)
# Details: 10 µM
row,Compound,cytotoxicity call
1,CCS(=O)(=O)N1C[C@]2(CN(C2)C(=O)Nc2ccc(cc2)F)c2c(n(c3cc(ccc23)OC)C)[C@H]1CO,inactive
2,COc1ccc(NC(=O)Nc2ccc3c(c2)C(=O)N([C@H](C)CO)C[C@H](C)[C@H](CN(C)C(=O)Cc2ccccc2)OCCCC[C@@H](C)O3)cc1,inactive
3,C[C@@H]1CCCCO[C@@H](CN(C)Cc2ccc3c(c2)OCO3)[C@@H](C)CN([C@H](C)CO)C(=O)c2cc(NC(=O)Nc3ccc4c(c3)OCO4)ccc2O1,inactive
4,COc1ccc(NC(=O)N(C)C[C@H]2Oc3c(NC(=O)C4CCOCC4)cccc3C(=O)N([C@@H](C)CO)C[C@H]2C)cc1,inactive
5,C[C@@H]1CCCCO[C@H](CN(C)S(=O)(=O)c2ccc(Cl)cc2)[C@@H](C)CN([C@@H](C)CO)C(=O)c2cc(NC(=O)c3ccncc3)ccc2O1,active
6,COc1ccc(CN(C)C[C@H]2OCCCC[C@H](C)Oc3ccc(NC(=O)Nc4ccccc4)cc3C(=O)N([C@@H](C)CO)C[C@@H]2C)cc1,inactive
7,COCC(=O)N1C[C@@H](C)[C@H](OC)CN(C)C(=O)c2ccc(NC(=O)c3ccc(OC)cc3)cc2OC[C@@H]1C,inactive
8,C[C@@H]1CN([C@H](C)CO)C(=O)c2cc(NC(=O)Nc3ccc(C(F)(F)F)cc3)ccc2O[C@H]1CN(C)Cc1ccc(Cl)c(Cl)c1,active
9,COc1ccc2c3c([nH]c2c1)[C@@H](CO)N(Cc1ccc(cc1)Cl)C[C@]13CCN(CC1)Cc1ccccc1,active
10,Cc1ccc(S(=O)(=O)N(C)C[C@H]2OCCCC[C@H](C)Oc3ccc(NC(=O)Nc4ccc(C(F)(F)F)cc4)cc3C(=O)N([C@H](C)CO)C[C@@H]2C)cc1,inactive
11,CCc1nc2c(OCC(=O)c3ccc(Cl)cc3Cl)cccn2c1N(C=O)Cc1ccc(OC)cc1,inactive
12,C[C@H](CO)N1C[C@H](C)[C@H](CN(C)Cc2ccc(C(=O)Nc3ccccc3N)cc2)Oc2ccc(NC(=O)Nc3ccc(C(F)(F)F)cc3)cc2CC1=O,active
13,COc1cccc2c1C(=O)c1c(O)c3c(c(O)c1C2=O)C[C@](O)(C(C)=O)C[C@H]3O[C@H]1C[C@@H](N)[C@@H](O)[C@@H](C)O1,active
14,C[C@H]1CCCCO[C@@H](CN(C)S(=O)(=O)c2ccccc2)[C@@H](C)CN([C@@H](C)CO)C(=O)c2cc(NC(=O)C3CCCCC3)ccc2O1,inactive
15,COc1ccc(NC(=O)Nc2ccc3c(c2)C(=O)N([C@H](C)CO)C[C@H](C)[C@H](CN(C)Cc2ccncc2)OCCCC[C@H](C)O3)cc1,inactive
16,CCc1ccc(CCOc2ccc(CC3SC(=O)NC3=O)cc2)nc1.Cl (configuration not stated),inactive
17,O=C(O)Cn1cccn1,inactive
18,COc1ccc(NC(=O)Nc2ccc3c(c2)C(=O)N([C@H](C)CO)C[C@H](C)[C@H](CN(C)Cc2ccccc2)OCCCC[C@@H](C)O3)cc1,inactive
19,C[C@@H]1CN([C@@H](C)CO)C(=O)c2cc(NC(=O)Cc3ccccc3)ccc2O[C@@H]1CN(C)Cc1ccc(C(F)(F)F)cc1,inactive
20,C[C@H]1CN([C@@H](C)CO)C(=O)c2cccc(NC(=O)c3cnccn3)c2O[C@H]1CN(C)S(=O)(=O)c1ccc(F)cc1,inactive
21,CCn1c(Cl)nc2c1c(=O)n(C)c(=O)n2C,inactive

row,Compound,cytotoxicity call
1,Cc1noc(C)c1S(=O)(=O)N(C)C[C@@H]1Oc2ccc(NS(C)(=O)=O)cc2CC(=O)N([C@H](C)CO)C[C@@H]1C,inactive
2,COc1ccc(S(=O)(=O)N(C)C[C@H]2Oc3ccc(NC(=O)Cn4cnnn4)cc3C(=O)N([C@@H](C)CO)C[C@H]2C)cc1,inactive
3,C=C1C(CO)C(O)CC1n1cnc2c(=O)[nH]c(N)nc21.O (configuration not stated),active
4,COc1ccccc1C#Cc1ccc2c(c1)O[C@H](CN(C)Cc1ccncc1)[C@@H](C)CN([C@@H](C)CO)S2(=O)=O,active
5,C[C@@H]1CN([C@@H](C)CO)C(=O)Cc2cc(NC(=O)c3ccncc3)ccc2O[C@H]1CN(C)S(=O)(=O)c1ccc(F)cc1,inactive
6,C[C@@H]1CN([C@H](C)CO)C(=O)c2cccc(NC(=O)c3ccncc3)c2O[C@H]1CN(C)S(=O)(=O)c1cn(C)cn1,inactive
7,C[C@H]1CCCCO[C@H](CN(C)C(=O)Nc2ccc(F)cc2)[C@@H](C)CN([C@@H](C)CO)C(=O)c2cc(NS(=O)(=O)c3ccc(Cl)cc3)ccc2O1,active
8,CO[C@@H]1CN(C)C(=O)c2cc(NS(=O)(=O)c3ccccc3)ccc2OC[C@H](C)N(C(=O)NC(C)C)C[C@H]1C,inactive
9,Cn1cnc(S(=O)(=O)N[C@@H]2CC[C@H](CC(=O)Nc3ccccc3)O[C@H]2CO)c1,inactive
10,C[C@@H]1CN([C@H](C)CO)C(=O)c2cc(NC(=O)Cc3ccccc3)ccc2O[C@@H](C)CCCCO[C@@H]1CN(C)Cc1ccc(Cl)c(Cl)c1,inactive
11,C[C@H]1CN([C@@H](C)CO)C(=O)Cc2cc(NC(=O)Cn3cnnn3)ccc2O[C@@H]1CN(C)C(=O)Nc1ccc(C(F)(F)F)cc1,inactive
12,Cc1noc(C)c1NC(=O)Nc1ccc2c(c1)C(=O)N([C@H](C)CO)C[C@@H](C)[C@H](CN(C)C(=O)Nc1ccccc1)OCCCC[C@@H](C)O2,inactive
13,NCC(=O)NC1CCCCC1,inactive
14,C[C@@H]1CCCCO[C@@H](CN(C)Cc2ccc(C(F)(F)F)cc2)[C@H](C)CN([C@H](C)CO)C(=O)c2cc(NC(=O)Nc3ccccc3)ccc2O1,active
15,Cc1ccc(S(=O)(=O)Nc2ccc3c(c2)C(=O)N([C@@H](C)CO)C[C@@H](C)[C@H](CN(C)Cc2ccc(Oc4ccccc4)cc2)O3)cc1,inactive
16,O=C(C[C@@H]1CC[C@H]2[C@@H](COC[C@@H](O)CN2S(=O)(=O)c2ccccc2)O1)N1CCc2ccccc2C1,inactive
17,COc1cc2c(cc1OC)C(=O)NCC2,active
18,C[C@@H]1CCCCO[C@H](CN(C)C(=O)Nc2cccc3ccccc23)[C@H](C)CN([C@@H](C)CO)C(=O)c2cc(NC(=O)Nc3ccc4c(c3)OCO4)ccc2O1,inactive
19,COc1ccc(S(=O)(=O)Nc2ccc3c(c2)C(=O)N([C@H](C)CO)C[C@H](C)[C@@H](CN(C)Cc2ccc(-c4ccccc4)cc2)O3)cc1,inactive
20,C[C@H](CO)N1C[C@H](C)[C@H](CN(C)S(=O)(=O)c2cn(C)cn2)Oc2ccc(NC(=O)NC3CCCCC3)cc2CC1=O,inactive
21,CCS(=O)(=O)NCC[C@H]1CC[C@H](NC(=O)C2CC2)[C@H](CO)O1,inactive

row,Compound,cytotoxicity call
1,Cc1ccc(S(=O)(=O)Nc2ccc3c(c2)C(=O)N([C@H](C)CO)C[C@H](C)[C@@H](CN(C)C(=O)NC2CCCCC2)OCCCC[C@H](C)O3)cc1,inactive
2,C[C@@H]1CN([C@H](C)CO)S(=O)(=O)c2ccc(C#Cc3ccncc3)cc2O[C@H]1CN(C)C(=O)c1ccncc1,active
3,C[C@@H]1CCCCO[C@@H](CN(C)CC2CCCCC2)[C@@H](C)CN([C@H](C)CO)C(=O)c2cc(NC(=O)CCCN(C)C)ccc2O1,inactive
4,C[C@H](CO)N1C[C@H](C)[C@H](CN(C)Cc2ccc3c(c2)OCO3)OCCCC[C@H](C)Oc2ccc(NC(=O)Nc3ccc4c(c3)OCO4)cc2C1=O,active
5,Cc1ccc(S(=O)(=O)Nc2ccc3c(c2)C(=O)N([C@H](C)CO)C[C@@H](C)[C@@H](CN(C)C(=O)Nc2ccc4c(c2)OCO4)OCCCC[C@H](C)O3)cc1,inactive
6,C[C@H]1CCCCO[C@H](CN(C)C(=O)NC2CCCCC2)[C@@H](C)CN([C@@H](C)CO)C(=O)c2cc(NS(=O)(=O)c3ccccc3)ccc2O1,inactive
7,C[C@@H]1CCCCO[C@H](CN(C)C(=O)NC2CCCCC2)[C@@H](C)CN([C@@H](C)CO)C(=O)c2cc(NC(=O)Nc3ccc(C(F)(F)F)cc3)ccc2O1,inactive
8,C[C@@H]1CN([C@H](C)CO)C(=O)c2cccc(NS(=O)(=O)c3ccccc3)c2O[C@@H]1CN(C)Cc1ccc(-c2ccccc2)cc1,active
9,C[C@H](CO)N1C[C@H](C)[C@@H](CN(C)S(=O)(=O)c2ccc(F)cc2)Oc2cc(C#Cc3ccncc3)ccc2S1(=O)=O,inactive
10,C[C@H]1CN([C@@H](C)CO)C(=O)c2ccccc2-c2ccccc2CO[C@H]1CN(C)C(=O)c1cc(Cl)cc(Cl)c1,inactive
11,C[C@H]1CCCCO[C@H](CN(C)S(=O)(=O)c2ccc(Cl)cc2)[C@@H](C)CN([C@@H](C)CO)C(=O)c2cc(NC(=O)CCC(F)(F)F)ccc2O1,active
12,COc1ccc(CNC(=O)c2cc3c(c(-c4cccc(-c5ccc(C#N)cc5)c4)n2)[C@H](CCO)N([S@@](=O)C(C)(C)C)C3)cc1,inactive
13,C[C@H](CO)N1C[C@H](C)[C@H](CN(C)Cc2ccc(-c3ccccc3)cc2)Oc2ccc(NC(=O)CCCCCC(=O)Nc3ccccc3N)cc2C1=O,active
14,CCCNC(=O)C[C@H]1CC[C@@H]2[C@@H](COc3ccc(NC(=O)c4ccc5c(c4)OCO5)cc3C(=O)N2C)O1,active
15,C[C@H]1CN([C@@H](C)CO)C(=O)Cc2cc(NC(=O)Nc3ccc4c(c3)OCO4)ccc2O[C@@H]1CN(C)Cc1ccc(C(=O)Nc2ccccc2N)cc1,inactive
16,C[C@H](CO)N1C[C@H](C)[C@@H](CN(C)CC2CC2)OCCCC[C@H](C)Oc2ccc(NC(=O)Nc3cccc4ccccc34)cc2C1=O,inactive
17,COCC#Cc1ccc([C@H]2[C@@H](CO)N3C(=O)CN(C(=O)C4CCOCC4)C[C@H]23)cc1,inactive
18,C[C@@H]1CCCCO[C@@H](CN(C)S(=O)(=O)c2cccs2)[C@@H](C)CN([C@@H](C)CO)C(=O)c2cc(NC(=O)NC3CCCCC3)ccc2O1,inactive
19,CN(C)C1CCN(C(=O)c2cnc(-c3noc4cc(-c5cccc(C(F)(F)F)c5)ccc34)s2)CC1,active
20,C[C@@H]1CCCCO[C@@H](CN(C)CC2CCCCC2)[C@@H](C)CN([C@H](C)CO)C(=O)c2cc(NC(=O)Nc3ccc(C(F)(F)F)cc3)ccc2O1,active
